Test results as given in the supplement of paper PMC6555819.

Legend:
Assay in all cases: PBM binding z-score (relative to random genomic background probes); higher = stronger binding; sequences stand for … in GC…GCGATTGACAGCGTAGAATGAAGG
[1] = system: FXR:RXRa (NR concentration 270 nM, RXRa partner concentration 90 nM)
Outline: (§1)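 Binding buffer was PBS pH 7.4 with 2% milk, 0.02% Triton X-100, 1 mM DTT, 0.2 mg/mL BSA and 0.4 mg/ml salmon testes DNA. In it, ligand-free nuclear receptor dimers were incubated 1 h on custom Agilent 4×180K protein-binding microarrays carrying double-stranded probes. Antibodies against each partner (one per run) detected binding, and z-scores were calculated against random background probes after regression normalization of scanned fluorescence.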

[2] = system: LXRa:RXRa (NR concentration 270 nM, RXRa partner concentration 90 nM)
Outline: as §1

[3] = system: LXRa homodimer (NR concentration 270 nM)
Outline: as §1

[4] = system: LXRb:RXRa (NR concentration 270 nM, RXRa partner concentration 90 nM)
Outline: as §1

[5] = system: LXRb homodimer (NR concentration 270 nM)
Outline: as §1

[6] = system: PPARa:RXRa (NR concentration 270 nM, RXRa partner concentration 90 nM)
Outline: as §1

[7] = system: PPARg:RXRa (NR concentration 180 nM, RXRa partner concentration 90 nM)
Outline: as §1

[8] = system: PPARg:RXRa 270nM:90nM, anti-RXR (NR concentration 270 nM, RXRa partner concentration 90 nM)
Outline: as §1

[9] = system: PPARg:RXRa 30nM:10nM, anti-RXR (NR concentration 30 nM, RXRa partner concentration 10 nM)
Outline: as §1

[10] = system: PPARg:RXRa 90nM:30nM, anti-RXR (NR concentration 90 nM, RXRa partner concentration 30 nM)
Outline: as §1

[11] = system: PPARg:RXRa DBDmut IVT, anti-RXR (DBD mutation: RXRa K156A/R161A, NR concentration 270 nM, RXRa partner concentration 90 nM)
Outline: as §1

[12] = system: PPARg:RXRa IVT, anti-PPARg (NR concentration 270 nM, RXRa partner concentration 90 nM)
Outline: as §1

[13] = system: PPARg DBDmut:RXRa IVT, anti-PPARg (DBD mutation: PPARg1 K132A/R137A, NR concentration 270 nM, RXRa partner concentration 90 nM)
Outline: as §1

[14] = system: PPARg DBDmut IVT, anti-PPARg (DBD mutation: PPARg1 K132A/R137A, NR concentration 270 nM)
Outline: as §1

[15] = system: PPARg homodimer (NR concentration 180 nM)
Outline: as §1

[16] = system: PXR homodimer (NR concentration 270 nM)
Outline: as §1

[17] = system: RARa:RXR (NR concentration 270 nM, RXRa partner concentration 90 nM)
Outline: as §1

[18] = system: RARa homodimer (NR concentration 270 nM)
Outline: as §1

[19] = system: RARb:RXRa (NR concentration 270 nM, RXRa partner concentration 90 nM)
Outline: as §1

Row | Sequence | PBM binding z-score [1] | PBM binding z-score [2] | PBM binding z-score [3] | PBM binding z-score [4] | PBM binding z-score [5] | PBM binding z-score [6] | PBM binding z-score [7] | PBM binding z-score [8] | PBM binding z-score [9] | PBM binding z-score [10] | PBM binding z-score [11] | PBM binding z-score [12] | PBM binding z-score [13] | PBM binding z-score [14] | PBM binding z-score [15] | PBM binding z-score [16] | PBM binding z-score [17] | PBM binding z-score [18] | PBM binding z-score [19]
1 | CGTCCAAGGTCAGAGAGGTCACTGAATGCCGAGT | 6.61 | 5.79 | 4.5 | 5.36 | 0.485 | 5.61 | 4.58 | 5.36 | 1.92 | 4.08 | 3.27 | 4.05 | 0.000167 | 0.0701 | 3.8 | 13.1 | 6.81 | 1.13 | 5.37
2 | ATCGAAAGGTCGTCGAGGTGAGTATACACCGTTT | 4.79 | 4.28 | 0.169 | 3.19 | 0.543 | 4.87 | 3.07 | 3.97 | 1.22 | 2.66 | 0.528 | 2.3 | 0.899 | 0.213 | 1.6 | 1.15 | 3.81 | 0.174 | 3.89
3 | AATACAGGGTCACTGGGCCAGAGTAGGTACGAAT | 6.75 | 5.6 | 1.01 | 4.21 | 0.418 | 6.23 | 8.71 | 6.98 | 3.69 | 5.91 | 4.06 | 5.96 | 1.16 | 2.2 | 3.2 | 0.0493 | 4.88 | 1.05 | 4.3
4 | CGCCCAAGGTCAGCAGGTCAGTGAAAGCGACGTG | 5.7 | 4.2 | 0.381 | 2.99 | -0.0743 | 4.81 | 3.8 | 4.59 | 1.02 | 2.98 | 2.94 | 3.56 | 0.803 | -0.776 | 3.74 | 0.324 | 5.15 | 1.97 | 5.18
5 | CCGTACGGGTCAAGGTTATAGCACGGGTGGTACG | 5.23 | 3.78 | -0.221 | 3.11 | -0.132 | 4.76 | 4.03 | 4.28 | 1.2 | 2.77 | 0.0598 | 2.11 | -0.559 | -1.41 | 1.37 | 0.0308 | 4.49 | -0.0555 | 4.09
6 | ATATGTAGGATATCGGGTCATTCAGTTTGCGCAT | 1.64 | 1.98 | 0.589 | 2.02 | 0.577 | 3.05 | 2.36 | 2.9 | 1.16 | 2.09 | 3.29 | 4.09 | 1.47 | 1.41 | 1.07 | 4.53 | 2.53 | 1.03 | 1.66
7 | CGTCCAAGGTCATACGAGGTCAGTGAAGACAGAT | 7.86 | 7.57 | 5.5 | 6.63 | 1.78 | 5.87 | 5.57 | 5.9 | 2.88 | 4.6 | 3.46 | 4.63 | 1.25 | 0.789 | 5.5 | 9.7 | 6.69 | 2.69 | 5.43
8 | GATAAAGGGTCAGCTAGAGGCCAGAGTATGGAAA | 5.39 | 3.97 | 0.0664 | 3.27 | 0.0558 | 5.06 | 4.3 | 4.76 | 2.03 | 3.31 | 2.27 | 2.89 | 0.542 | -0.0188 | 3.27 | -0.0592 | 4.78 | 1.02 | 5.21
9 | GCTCGGGGGACAAGGTCAGAGCTTTGTCCGTAGA | 3.46 | 3.46 | 0.143 | 3.96 | 4.29 | 4.25 | 3.61 | 4.54 | 1.72 | 3.56 | 2.28 | 3.25 | 1.23 | 1.71 | 1.58 | 0.127 | 3.59 | -0.41 | 3.92
10 | ATATGTAGGTTAGCTGGCGTCATTCAGACTAGGC | -0.167 | 0.0704 | -0.277 | -0.239 | 0.141 | 1.69 | 2.61 | 2.43 | 0.729 | 1.81 | 6.56 | 5.58 | 1.28 | 0.35 | 0.334 | -0.283 | 0.227 | 0.262 | 0.462
11 | GGAACGGGGGCAAGTTGATAGCAGAGTTTGATGG | 3.27 | 2.87 | 0.913 | 4.45 | 7.1 | 4.02 | 3.2 | 4.52 | 2.09 | 3.58 | 4.41 | 5.53 | 10.8 | 12.6 | 2.77 | 2.97 | 2.7 | 2.02 | 3.54
12 | GCTTACGGGTGAAAGGTTATAGCATGAATAGAAT | 2.96 | 2.79 | 0.142 | 3 | -0.294 | 5.7 | 9.88 | 8.08 | 7.78 | 8.71 | 3.24 | 4.67 | 0.644 | 0.4 | 1.72 | 0.0936 | 4.93 | 0.6 | 2.14
13 | AATACAGGGTCATTAGGCCAGAGTAGGTACGAAT | 7.31 | 5.48 | 2.17 | 4.27 | 1.52 | 5.58 | 6.71 | 5.91 | 2.62 | 4.89 | 3.37 | 4.54 | 1.38 | 0.677 | 2.55 | 0.493 | 4.48 | 1.06 | 4.04
14 | CGTCCGAGGTCAAAGGTCAGTGAAGAGATGACGG | 8.25 | 7.31 | 3.51 | 7.09 | 2.24 | 7.17 | 11.3 | 9.76 | 8.58 | 11.5 | 4.36 | 6.35 | 2.87 | 3.81 | 5.95 | 3.02 | 8.81 | 4.96 | 5.93
15 | ATATGTAGGTTACATCCGAGTCATTCAGGCTATG | 0.413 | 1.95 | 0.304 | 0.957 | 0.682 | 3.1 | 5.14 | 4.01 | 1.78 | 3.1 | 6.76 | 7.07 | 4.51 | 3.39 | 0.982 | 0.05 | 0.757 | 0.574 | 0.973
